From PubChem BioAssay AID1159580 (chemical genetic matrix, 2015)
The whole screen tested about 5,500 compounds, of which about 2,000 (36%) were called active. Inconclusive results (about 18%) are left out. Rule as the data show it: active = normalized growth mostly below about 0.91 (no sharp cut-off); inconclusive = no clear call, values can overlap the other calls; inactive = mostly above about 0.92. The list shows a part of the results.

Experiment: chemical genetic growth profiling, strain panel (AID 1159580);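 also: tested at 20 µM; growth read once vehicle control cultures reached saturation at 30 °C; 1 = growth at the plate median or of vehicle wells; lower values mean less growth of the strain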
Details: S. cerevisiae deletion strains, growth OD

Measured: normalized growth

O=c1c(O)c(-c2ccc(O)cc2)oc2ccccc12
active: locus YAL021C, strain ccr4, stronger effect = lower value 0.576 | locus YAL026C, strain drs2, stronger effect = lower value 0.707 | locus YAL030W, strain snc1, stronger effect = lower value 0.809 | locus YBL061C, strain skt5, stronger effect = lower value 0.714 | locus YBR009C, strain hhf1, stronger effect = lower value 0.7 | locus YBR023C, strain chs3, stronger effect = lower value 0.643 | locus YBR231C, strain swc5, stronger effect = lower value 0.794 | locus YBR279W, strain paf1, stronger effect = lower value 0.749 | locus YCL011C, strain gbp2, stronger effect = lower value 0.762 | locus YCL016C, strain dcc1, stronger effect = lower value 0.849 | locus YCL061C, strain MRC1, stronger effect = lower value 0.904 | locus YCL069W, strain vba3, stronger effect = lower value 0.816 | locus YDR069C, strain doa4, stronger effect = lower value 0.56 | locus YDR137W, strain rgp1, stronger effect = lower value 0.397 | locus YDR159W, strain sac3, stronger effect = lower value 0.792 | locus YDR195W, strain ref2 1.34 [resistant] | locus YDR297W, strain sur2, stronger effect = lower value 0.82 | locus YDR334W, strain swr1, stronger effect = lower value 0.831 | locus YDR335W, strain msn5, stronger effect = lower value 0.789 | locus YDR392W, strain spt3, stronger effect = lower value 0.284 | locus YEL003W, strain gim4, stronger effect = lower value 0.79 | locus YEL037C, strain rad23, stronger effect = lower value 0.853 | locus YEL061C, strain CIN8 (second series), stronger effect = lower value 0.885 | locus YER015W, strain faa2, stronger effect = lower value 0.615 | locus YER016W, strain bim1, stronger effect = lower value 0.863 | locus YER111C, strain swi4, stronger effect = lower value 0.745 | locus YER155C, strain BEM2 (second series), stronger effect = lower value 0.489 | locus YFR010W, strain ubp6, stronger effect = lower value 0.84 | locus YGL173C, strain kem1, stronger effect = lower value 0.499 | locus YGL240W, strain doc1, stronger effect = lower value 0.855 | locus YGL253W, strain hxk2, stronger effect = lower value 0.63 | locus YHR013C, strain ard1, stronger effect = lower value 0.506 | locus YHR027C, strain rpn1, stronger effect = lower value 0.546 | locus YHR030C, strain SLT2, stronger effect = lower value 0.847 | locus YHR142W, strain chs7, stronger effect = lower value 0.495 | locus YJL095W, strain BCK1 (second series), stronger effect = lower value 0.731 | locus YJL095W, strain BCK1, stronger effect = lower value 0.833 | locus YJL129C, strain trk1, stronger effect = lower value 0.717 | locus YJL164C, strain tpk1, stronger effect = lower value 0.564 | locus YJL166W, strain qcr8, stronger effect = lower value 0.538 | locus YJL187C, strain SWE1, stronger effect = lower value 0.725 | locus YKL160W, strain elf1, stronger effect = lower value 0.713 | locus YLL001W, strain dnm1, stronger effect = lower value 0.777 | locus YLL026W, stronger effect = lower value 0.809 | locus YLL041C, strain sdh2, stronger effect = lower value 0.91 | locus YLR027C, strain aat2, stronger effect = lower value 0.695 | locus YLR113W, strain HOG1, stronger effect = lower value 0.719 | locus YLR221C, strain rsa3, stronger effect = lower value 0.697 | locus YLR258W, strain gsy2, stronger effect = lower value 0.766 | locus YLR262C, strain YPT6 (second series), stronger effect = lower value 0.369 | locus YLR320W, strain mms22, stronger effect = lower value 0.426 | locus YLR342W, strain FKS1, stronger effect = lower value 0.757 | locus YLR370C, strain arc18, stronger effect = lower value 0.781 | locus YLR384C, strain iki3, stronger effect = lower value 0.905 | locus YML120C, strain ndi1, stronger effect = lower value 0.669 | locus YMR058W, strain fet3, stronger effect = lower value 0.179 | locus YMR205C, strain PFK2, stronger effect = lower value 0.56 | locus YMR231W, strain pep5, stronger effect = lower value 0.545 | locus YNL071W, strain lat1, stronger effect = lower value 0.471 | locus YNL209W, strain ssb2, stronger effect = lower value 0.458 | locus YNL248C, strain rpa49, stronger effect = lower value 0.837 | locus YOR001W, strain rrp6, stronger effect = lower value 0.695 | locus YOR070C, strain gyp1, stronger effect = lower value 0.666 | locus YOR080W, strain dia2, stronger effect = lower value 0.861 | locus YOR083W, strain WHI5, stronger effect = lower value 0.664 | locus YOR106W, strain vam3, stronger effect = lower value 0.319 | locus YOR231W, strain MKK1, stronger effect = lower value 0.847 | locus YOR265W, strain rbl2, stronger effect = lower value 0.816 | locus YOR270C, strain vph1, stronger effect = lower value 0.328 | locus YOR290C, strain snf2, stronger effect = lower value 0.641 | locus YPL051W, strain arl3, stronger effect = lower value 0.441 | locus YPL078C, strain atp4, stronger effect = lower value 0.651 | locus YPL106C, strain sse1, stronger effect = lower value 0.843 | locus YPL240C, strain hsp82, stronger effect = lower value 0.869 | locus YPL256C, strain CLN2, stronger effect = lower value 0.816
inactive: locus YBR171W, strain sec66, stronger effect = lower value 0.903 | locus YCR088W, strain abp1, stronger effect = lower value 0.962 | locus YDL005C, strain med2, stronger effect = lower value 0.965 | locus YDL040C, strain nat1, stronger effect = lower value 0.934 | locus YDR001C, strain nth1, stronger effect = lower value 0.936 | locus YGL167C, strain pmr1, stronger effect = lower value 0.921 | locus YGL227W, strain vid30, stronger effect = lower value 0.962 | locus YHR079C, strain IRE1, stronger effect = lower value 0.855 | locus YJL092W, strain hpr5, stronger effect = lower value 0.922 | locus YJL115W, strain asf1, stronger effect = lower value 0.971 | locus YJL154C, strain vps35, stronger effect = lower value 0.931 | locus YJR066W, strain TOR1, stronger effect = lower value 0.842 | locus YKR026C, strain gcn3, stronger effect = lower value 0.945 | locus YKR091W, strain srl3, stronger effect = lower value 0.937 | locus YLR357W, strain rsc2, stronger effect = lower value 0.9 | locus YMR125W, strain sto1, stronger effect = lower value 0.972 | locus YMR129W, stronger effect = lower value 0.932 | locus YNL183C, strain NPR1, stronger effect = lower value 0.838 | locus YNL322C, strain KRE1 (second series), stronger effect = lower value 0.909 | locus YNR049C, strain mso1, stronger effect = lower value 0.919
